Screening data (PubChem BioAssay)
FadD28 binding – inhibitors of FadD28 bisubstrate probe binding, primary screen, biochemical, fluorescence polarization, single point. 0.22% of 360,000 active. AID 588549, 2011. inhibition, % at 12.5 µM; in the data active means inhibition above about 8.5%, passing the limit was not always enough; inconclusive means no clear call, values can overlap the other calls
PrP UTR inh – inhibition of PrP 5' UTR reporter expression | cell-based PrP 5' UTR mRNA reporter, plate reader | inhibition, % (test concentration not listed) | 0.35% of 340,000 active | AID 488862, 2010; in the data active means inhibition above about 52%
PfHsp40 yeast – rescue of yeast from PfHsp40 toxicity, primary screen, S. cerevisiae, ATP luminescence | growth rescue, % at 12.5 µM | S. cerevisiae expressing PfHsp40, growth rescue | 0.68% of 340,000 active; in the data active means growth rescue above about 28%, passing the limit was not always enough; inconclusive means no clear call, values can overlap the other calls;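 further: yeast W303a lacking pdr1 and pdr3 grown in galactose medium; growth measured after three days at 30 °C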
Y pestis TopoI – Yersinia pestis topoisomerase I inhibitors, primary screen, biochemical, cleavage product accumulation, plate reader, single point | 0.064% of 360,000 active | DNA topoisomerase I (Yersinia pestis CO92) | Y. pestis Topo-I cleavage product accumulation | activity, % at 10 µM; in the data active means activity above about 50%, passing the limit was not always enough; inconclusive means no clear call, values can overlap the other calls
Mtb BioA inh – M. tuberculosis BioA enzyme inhibitors, primary screen, biochemical, plate reader, single point, HTS | 0.096% of 360,000 active | purified M. tuberculosis BioA enzyme | inhibition, % at 9.99 µM | AID 602481, 2012; in the data active means inhibition above about 40%; inconclusive means no clear call, values can overlap the other calls
Large screens that a line does not name were inactive. Hits are enriched below; roughly 1.1% of the tested compounds scored in any of these assays.

CC(=O)Nc1ccc(N=C(C2=C(O)c3ccccc3C2=O)c2ccccc2)cc1	FadD28 binding 14 (no result: Mtb BioA inh)
CC1Oc2cc3c(-c4c(O)cc(O)c5c(O)c6c(cc45)OC(C)C(C)C6=O)c(O)cc(O)c3c(O)c2C(=O)C1C (configuration not stated)	FadD28 binding 31, PfHsp40 yeast 77
CCOC(=O)c1ccc(N2C(=O)CC(N3CCC(O)(c4ccc(Br)cc4)CC3)C2=O)cc1 (configuration not stated)	none (no result: Mtb BioA inh)
CCCNC(=O)C[C@H]1CC[C@@H]2[C@@H](COc3ccc(NC(=O)C4CCOCC4)cc3C(=O)N2C)O1	none (no result: FadD28 binding, PrP UTR inh, PfHsp40 yeast, Y pestis TopoI)
CO[C@@H]1CN(C)C(=O)c2ccc(NS(=O)(=O)c3ccccc3C)cc2OC[C@@H](C)N(S(C)(=O)=O)C[C@H]1C	none (no result: FadD28 binding, PrP UTR inh, PfHsp40 yeast, Y pestis TopoI)
CCc1noc(C)c1C(=O)Nc1cc(S(=O)(=O)N2CCOCC2)ccc1OC(C)C	FadD28 binding 16
C[C@@H]1CN([C@@H](C)CO)S(=O)(=O)c2ccc(C#CC3(O)CCCC3)cc2O[C@H]1CN(C)C(=O)Nc1ccc(F)cc1	none (no result: FadD28 binding, PrP UTR inh, PfHsp40 yeast, Y pestis TopoI)
Cc1nc2ccc(NC(=O)c3cccs3)cc2c(=O)n1Cc1ccc(Cl)cc1	PfHsp40 yeast 31
CCOc1ccc(C(=O)Nc2ccc(Cc3ccncc3)cc2)cc1Br	PfHsp40 yeast 59.7 (no result: Mtb BioA inh)
Cc1noc(C)c1S(=O)(=O)Nc1ccc2c(c1)C(=O)N([C@@H](C)CO)C[C@H](C)[C@H](CN(C)C(=O)Nc1ccc3c(c1)OCO3)OCCCC[C@H](C)O2	none (no result: FadD28 binding, PrP UTR inh, PfHsp40 yeast, Y pestis TopoI)
CNC(=O)c1c(NC(=O)CS(=O)(=O)c2ccccc2)sc(C)c1C	PfHsp40 yeast 51 (no result: Mtb BioA inh)
O=C(C(Sc1ccccc1)c1ccc(Br)cc1)N1CCOCC1 (configuration not stated)	none
Oc1c(Br)cc(-c2ccccc2)cc1Br	PfHsp40 yeast 579.5
C=CC[C@@H](CC(=O)NCCO)C(=O)N[C@H](COC(=O)[C@@H](CC=C)Cc1ccc(F)cc1)Cc1c[nH]c2ccccc12	none
N=C1c2ccccc2CN1NC(=O)CC12CC3CC(CC(C3)C1)C2	FadD28 binding 22 (no result: Mtb BioA inh)
C[C@@H]1CN([C@@H](C)CO)C(=O)c2cccc(NC(=O)Nc3cccc4ccccc34)c2O[C@H]1CN(C)CC1CC1	none (no result: FadD28 binding, PrP UTR inh, PfHsp40 yeast, Y pestis TopoI)
Cc1[nH]c2ccc(C(=O)NC3CCCC3)cc2c1C	PfHsp40 yeast 29
COc1ccc(N(C(=O)c2ccncc2)S(=O)(=O)c2ccccc2)cc1	PfHsp40 yeast 340
COc1ccc(CNC(=O)c2ccc(Cl)c(S(=O)(=O)N3CCCCCC3)c2)cc1	FadD28 binding 8.7 (no result: PrP UTR inh, PfHsp40 yeast)
O=C(N/N=C1/CC2CCC1C2)c1cc2ccccc2cc1O (configuration not stated)	PfHsp40 yeast 33
COc1cccc(CN(C)C[C@H]2OCc3cn(nn3)CCCC(=O)N([C@@H](C)CO)C[C@H]2C)c1	none (no result: FadD28 binding, PrP UTR inh, PfHsp40 yeast, Y pestis TopoI)
COc1ccc(S(=O)(=O)N(CC(=O)N/N=C/c2cccs2)c2cc(C)cc(C)c2)cc1OC	PfHsp40 yeast 48
COc1ccc(COC(=O)C2=C(C)NC(=O)NC2c2ccc(O)c(OC)c2)cc1 (configuration not stated)	none
CCCOc1ccc(N2C(=O)CC(N3CCOCC3)C2=O)cc1 (configuration not stated)	none
COc1ccccc1N(CC(=O)NCCSc1ccccc1)S(=O)(=O)c1ccccc1	Y pestis TopoI 57
Clc1ccc(C2=NCCN2)cc1	PfHsp40 yeast 221 (no result: Mtb BioA inh)
CC12CCC(O)CC1CCC1C2CCC2(C)C(C3=CC(=O)OC3)C(O)CC12O (configuration not stated)	none (no result: Mtb BioA inh)
O=C(NCC1CCCO1)c1sc(=S)n2c1[nH]c(=O)c1ccc(C(=O)N3CCCCC3)cc12 (configuration not stated)	FadD28 binding 10.0
COc1cccc(S(=O)(=O)N(C)C[C@@H]2Oc3cc(C#CCC(C)C)ccc3S(=O)(=O)N([C@@H](C)CO)C[C@H]2C)c1	none (no result: FadD28 binding, PrP UTR inh, PfHsp40 yeast, Y pestis TopoI)
O=C(N/N=C/c1ccc(-c2cccc([N+](=O)[O-])c2)o1)c1ccc([N+](=O)[O-])cc1	PfHsp40 yeast 146 (no result: Mtb BioA inh)
CC(C)(C)c1ccc(NC(=O)Nc2ccc(OCC(=O)N3CCOCC3)cc2)cc1	FadD28 binding 24.6 (no result: Mtb BioA inh)
Clc1ccc(CSC(Cn2ccnc2)c2ccc(Cl)cc2Cl)cc1 (configuration not stated)	PfHsp40 yeast 147, Y pestis TopoI 57
Cc1ccc(C(C)NC(=S)NCc2ccc(F)cc2)c(C)c1 (configuration not stated)	PfHsp40 yeast 117
COc1ccc(CN(C)C[C@H]2Oc3ccc(NS(=O)(=O)c4ccc(F)cc4)cc3CC(=O)N([C@@H](C)CO)C[C@H]2C)cc1	none (no result: FadD28 binding, PrP UTR inh, PfHsp40 yeast, Y pestis TopoI)
CO[C@H]1CN(C)C(=O)c2cc(NC(C)=O)ccc2OC[C@@H](C)N(C(=O)c2ccccn2)C[C@H]1C	none (no result: FadD28 binding, PrP UTR inh, PfHsp40 yeast, Y pestis TopoI)
Cc1cc(C)c(C(=O)CN2C(=O)NC3(CCCCCC3)C2=O)cc1C	PfHsp40 yeast 52 (no result: Mtb BioA inh)
COc1ccc(NC(=O)N(C)C[C@H]2Oc3ccc(NC(=O)Nc4ccc5c(c4)OCO5)cc3C(=O)N([C@H](C)CO)C[C@@H]2C)cc1	PfHsp40 yeast 54
C=CCC[C@@H](Cc1ccc(F)cc1)C(=O)OC[C@@H](Cc1c[nH]c2ccccc12)NC(=O)[C@@H](CC=C)CC(=O)NCCO	PfHsp40 yeast 40
C[C@@H]1O[C@@H](O[C@H]2C[C@@H](O)[C@]3(CO)[C@@H]4C(CC[C@]3(O)C2)[C@@]2(O)CC[C@H](C3COC(=O)C3)[C@@]2(C)C[C@H]4O)[C@H](O)[C@H](O)[C@H]1O (some centres not stated)	none
CNC(=O)C[C@@H]1CC[C@@H]2[C@H](COc3ccc(NC(=O)c4ccccc4OC)cc3C(=O)N2C)O1	none (no result: FadD28 binding, PrP UTR inh, PfHsp40 yeast, Y pestis TopoI)
C[C@@H]1CN([C@@H](C)CO)C(=O)Cc2cc(NC(=O)Nc3ccc4c(c3)OCO4)ccc2O[C@@H]1CN(C)S(=O)(=O)c1cn(C)cn1	none (no result: FadD28 binding, PrP UTR inh, PfHsp40 yeast, Y pestis TopoI)
COc1ccccc1N=Nc1ccc(O)c2ncccc12	none
O=S(=O)(c1ccc(NC(=S)N/N=C/c2ccc(O)c(O)c2)cc1)N1CCOCC1	none
CCOC(=O)c1ccc(N2C(=O)CC(N3CCC(O)(c4ccc(Cl)cc4)CC3)C2=O)cc1 (configuration not stated)	PfHsp40 yeast 534
O=C(C[C@H]1CC[C@H]2[C@@H](COC[C@@H](O)CN2CC2CCOCC2)O1)N1CCOCC1	none (no result: FadD28 binding, PrP UTR inh, PfHsp40 yeast, Y pestis TopoI)
COC(=O)C(=N/Nc1ccccc1C(=O)OC)/C(C)=N/O	PfHsp40 yeast 137
COc1ccc(NC(=O)Nc2ccc3c(c2)C(=O)N([C@@H](C)CO)C[C@H](C)[C@H](CN(C)C(=O)Nc2ccc4c(c2)OCO4)O3)cc1	none (no result: FadD28 binding, PrP UTR inh, PfHsp40 yeast, Y pestis TopoI)
CC(C)C(=O)Nc1ccc2c(c1)C(=O)N(C)[C@H]1CC[C@@H](CC(=O)N[C@H](C)c3ccccc3)O[C@H]1CO2	none (no result: FadD28 binding, PrP UTR inh, PfHsp40 yeast, Y pestis TopoI)
COc1ccccc1N(CC(=O)NCCSc1ccccc1)S(C)(=O)=O	none
CN(C)C/C=C/C(=O)Nc1cccc(-c2c[nH]c3ncnc(Oc4ccc(NC(=O)CC(=O)Nc5ccc(F)cc5)cc4F)c23)c1	FadD28 binding 19
CCCNc1nc(C)cc(-c2cc(C(=O)NCc3ccccc3)on2)n1	none
Nc1ccc(O)c2c1C(=O)c1ccccc1C2=O	none
Cc1nn(C(C)(C)C)c(OC(=O)c2cccs2)c1S(=O)(=O)c1ccccc1	PfHsp40 yeast 67
COCc1cc(C)nc(SCc2ccc(Br)cc2)c1C#N	Y pestis TopoI 50
CCOC(=O)N(C)c1ccc(C(O)(C(=O)OC)C(F)(F)F)cc1 (configuration not stated)	none
